Reference: PubChem BioAssay AID1578 (Sanford-Burnham Center for Chemical Genomics, 2009)
Out of some 290,000 compounds screened, about 3,000 (1%) were called active. For the sample, actives were picked, then their nearest neighbours and some compounds at random. Unmarked numbers belong to inactive results. Cut-off read from the data, not from the text of the source: active = inhibition mostly above about 36% (no sharp cut-off); inactive = mostly below about 34%.

Assay: NOD1 signaling inhibitors, primary screen, cell-based, luminescence, uHTS (AID 1578);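 note: HEK-293T reporter cells stimulated with the NOD1 agonist gamma-tri-DAP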
Details: NOD1-driven NF-kB luciferase reporter cells, at 4 µM, hits give high values

SMILES | inhibition
Cc1ccc(-c2nc(=S)c3c(n2CCN2CCOCC2)CC(C)(C)OC3)cc1 | -25.9%
Nc1c(Br)c(=O)[nH]c(=O)n1-c1ccccc1 | 6.9%
CCOc1ccc2nc(SCC(=O)c3ccccc3)sc2c1 | -38.9%
CCc1ccn2cc(-c3cc(-c4ccccc4)no3)nc2c1 | 45.6% (active)
O=C(COc1ccc(Cl)cc1Cl)Nc1ccccc1NS(=O)(=O)c1cccs1 | 38.6%
Oc1ccc(-c2cn3ccccc3n2)cc1O | 1.7%
COc1ccc(/C=N\n2nnc3ccccc32)cc1 | 42% (active)
O=c1c2ccccc2cnn1CCOc1cccc(Br)c1 | -51.9%
Cc1cc(C)n(-c2nc3c(c(=O)[nH]c(=O)n3C)n2C(C)C)n1 | 5.7%
N#C/C(=C\c1ccc(Sc2nc3ccccc3[nH]2)o1)c1ccccc1 | 65.2%
Cc1cc(/C=c2\sc3nc4ccccc4n3c2=O)c(C)n1-c1ccc(C(=O)O)cc1 | 20.6%
CCc1ccc(NC(=O)c2cnn3ccccc23)cc1 | 50.8%
CCn1c(O)c(N=Nc2ccc3ccccc3n2)c2ccccc21 | -7.9%
COc1ccc(/C=N/NC(=O)CCOc2ccccc2C)cc1OC | 62.5% (active)
CCCCNc1ccc(C(CC(N)=O)NC(=O)Cc2ccc(Br)cc2)cc1[N+](=O)[O-] (stereo not given) | -9.3%
CCCCn1c(Cc2ccccc2)nnc1SCC(=O)Nc1cc(C)on1 | 112% (active)
O=C(NCCCn1ccnc1)c1ccc(Cl)c(Cl)c1 | 3.9%
CCOc1ccccc1NC(=O)c1ccc(CN2CCc3ccccc3C2)cc1 | 25.2%
CC(C)Cn1c(N)c(C(=O)COC(=O)c2ccc(Cl)cc2)c(=O)n(C)c1=O | 4.6%
CCOC(=O)c1[nH]cnc1C(=O)Nc1cccc(OC)c1 | -3.5%
COc1ccc(CC(=O)NC2CCN(Cc3nnnn3C(C)(C)C)CC2)cc1OC | -12.7%
CC(=O)Nc1cccc(S(=O)(=O)N2CCCCCC2)c1 | -15.2%
Cc1ccc2c(C)nc(Nc3nc(CSc4nc5ccccc5[nH]4)cc(=O)[nH]3)nc2c1 | 90.5% (active)
COc1ccc(-c2c(NC(=O)c3ccco3)n(-c3ccccc3)nc(C)c2=O)cc1 | -7.7%

SMILES | inhibition
Cc1nn(CC(=O)NCC(C)c2ccccc2)c(=O)c2cccn12 (stereo not given) | -28.8%
Cc1nc2ccc(Cl)cn2c1C(=O)NN | -35.5%
O=C(NC1CCCN(Cc2ccc(Cl)cc2)C1)c1c(F)cccc1F (stereo not given) | -4.9%
CCOc1ccc(CN(C)C(=O)c2ccc3ccccc3n2)cc1 | -22.9%
N#C/C(=C\c1ccc(OCC(N)=O)cc1)c1ccccc1 | -59.4%
Nc1ncnc(NC2CCS(=O)(=O)C2)c1[N+](=O)[O-] (stereo not given) | 11.8%
Cc1ccsc1/C=C/c1ccc2cccc(O)c2n1 | 63.2% (active)
CC1CCCCC1NC(=O)CN1C(=O)CSc2cc(S(=O)(=O)N3CCCCCC3)ccc21 (stereo not given) | -19.4%
CC(C)N(C(=O)COC(=O)c1ccccc1C(=O)c1ccc(Cl)c([N+](=O)[O-])c1)C(C)C | -13.9%
CC(=O)c1c(C(C)=O)c(C)n(-c2cccc([N+](=O)[O-])c2)c1C | -27.2%
CCN1C(=NCC(C)C)N[C@@H](c2cccc(C(F)(F)F)c2)C(C(=O)OC)=C1C | -18.8%
COc1cccc(N=Nc2ccc3ccccc3c2O)c1 | -81.3%
CCO[C@@H]1OC(C(=O)N2CCOCC2)=C[C@H](C)[C@H]1CCCO | -28.1%
O=C(CCc1nc(-c2ccc(Cl)cc2)no1)NC1CCCCC1 | -5.8%
C=CCNc1nnnc2c1sc1nc(N3CCOCC3)c3c(c12)CCCC3 | -1.1%
Cc1cc(C)c2nc3nc(C)cc(C)c3c(N)c2c1 | -26.5%
COc1ccccc1Nc1nc(N)nc(CN2CCCCC2)n1 | -0.3%
Cc1cccc(CS(=O)(=O)c2ncc(Cl)c(C(=O)NCc3ccc4c(c3)OCO4)n2)c1 | 70.3% (active)
Cc1ccc2[nH]c3c(=O)n(Cc4ccco4)cnc3c2c1 | 1.2%
O=C(CCSc1ccccc1)NCCSCc1ccccc1 | -33.8%
COC(=O)c1c(NC(=O)CCl)sc(C(=O)N2CCOCC2)c1C | 80.5% (active)
CCN(CC(=O)NC(C)(C)C)C(=O)COc1c(Cl)cc(Cl)c2ccc(C)nc12 | 49.3% (active)
CCOC(=O)c1sc(-c2ccc(F)cc2)cc1N | -18.5%
O=C(O)c1ccc(COc2ccc(CO)cc2Cl)cc1 | -26.3%

SMILES | inhibition
COc1ccc(NC(=S)NCCc2c[nH]c3ccccc23)c(OC)c1 | 17.2%
COC(=O)c1ccc(NC(=O)c2ccccc2NS(C)(=O)=O)cc1 | -12%
C=CCNC(=S)NC(=O)c1ccc(C)c(Br)c1 | -4.3%
O=C(OCCN1CCCCC1)c1ccc(Cl)cc1 | -7.2%
O=C(NCCNC(=O)c1ccccc1)c1ccccc1 | -9.5%
Cc1cc(NC(=O)c2ccc(Br)o2)ccc1NC(=O)c1ccco1 | -55.3%
CCc1ccc(NC(=O)CN(c2ccccc2)S(=O)(=O)N(C)C)cc1 | -17.6%
CCCC1S/C(=N/N=C/c2ccc(C)cc2)N(Cc2ccc(OC)cc2)C1=O (stereo not given) | 39.2%
CCN(CC)S(=O)(=O)c1ccc(N2CCOCC2)c(NC(=O)c2ccc3ccccc3c2)c1 | -17%
Cc1cccc(NC(NC(=O)c2ccccc2[N+](=O)[O-])C(Cl)(Cl)Cl)c1 (stereo not given) | -3.9%
N#CC1(c2ccccc2)CCCN1C(=O)c1ccc(Br)cc1 (stereo not given) | -11.6%
CCOC(=O)CNC(=O)C(CC(N)=O)NC(=O)OC(C)(C)C (stereo not given) | -7.6%
CS(=O)(=O)c1ccc(C(=O)NCCN2C(=O)S/C(=C\c3cccnc3)C2=O)cc1[N+](=O)[O-] | 93.4% (active)
O=C1c2[nH]nc(-c3ccccc3O)c2C(c2ccccc2)N1Cc1ccco1 (stereo not given) | -0.4%
Cc1ccc2c(c1)Oc1ccc(NC(=O)CCl)cc1C(=O)N2 | 103% (active)
Cc1nc2ccc(NC(=O)c3ccc(Cl)c(S(=O)(=O)N(C)c4ccccc4)c3)cc2s1 | 51.8%
N/C(=N\OC(=O)c1ccccc1)c1ccccn1 | 18.4%
Cc1ccccc1OCC(=O)Nc1ccc2[nH]ncc2c1 | -17.7%
Clc1ccc(CNC2CCCC2)cc1 | 9.1%
CCOc1cc(C2NC(=O)NC(c3ccccc3)=C2C(C)=O)ccc1OCC(N)=O (stereo not given) | 14.5%
Cc1ccc(C(=O)Nc2nc(C)c(C)s2)o1 | -44.9%
CN1CCN(C(=O)/C(=C/c2ccccc2F)NC(=O)c2ccccc2)CC1 | -17.7%
CC(=O)Nc1ccc(S(=O)(=O)N/N=C/c2cccnc2)cc1 | -27.3%
CCC(O)(CC)C(=O)N/N=C/c1cc(Br)cc(Br)c1O | 1.3%

SMILES | inhibition
Cc1ccc(NCc2ccncc2)c(Br)c1 | 63.7% (active)
COc1ccc(C2C(C(=O)c3sc(C)nc3C)=C(O)C(=O)N2CCN(C)C)cc1 (stereo not given) | -18.4%
C=C1CCC[C@]2(C)C[C@H]3OC(=O)C(CN[C@@H](C)c4ccccc4)[C@H]3CC12 (stereo not given in full) | -16.5%
COc1ccc(NC(=O)CSc2nnc(Cc3cccn3C)n2-c2ccc(OC)cc2)cc1 | 0.1%
COCCn1c(SCC(=O)NCC2CCCO2)nc2c(c1=O)SCC2 (stereo not given) | -12.5%
O=C(COc1ccccc1)Nc1ccc2[nH]ncc2c1 | -11.3%
COc1ccc(/C=C2\SC(=S)N(CCC(=O)N3CCCCC3)C2=O)cc1 | 13.7%
COCCCN=C1NN=C(c2cc(C)n(Cc3ccccc3Cl)c2C)CS1 | -46.7%
CCc1ccc(-n2nnnc2SCC(=O)Nc2ccc(NC(C)=O)cc2)cc1 | -3.5%
CNC(=S)Nc1cc(S(=O)(=O)Nc2cc(Cl)ccc2Cl)ccc1N1CCCC1 | 2.1%
Cc1ccc2c(c1)[nH]c1c(N3CCN(Cc4ccc5c(c4)OCO5)CC3)ncnc12 | 58.5%
O=C(C1=C(O)C(=O)N(c2nccs2)C1c1ccccc1)c1cc2ccccc2o1 (stereo not given) | -8.9%
Cn1ncc2c(Nc3ccc(Cl)c(Cl)c3)ncnc21 | -5.2%
COc1ccc(C(=O)ON=C2CCN(C)CC2)cc1 | -31.9%
CC1CCCCN1CCNC(=O)c1ccc2c(c1)N(Cc1ccccc1F)C(=O)c1ccccc1S2=O (stereo not given) | -12.3%
Oc1[nH]c2ccc(Br)cc2c1N=NC(=S)N1CCOCC1 | 99% (active)
O=c1c2[nH]c3ccc(F)cc3c2ncn1CCC1=CCCCC1 | -0.7%
CCNC(=O)C1CCCc2c1[nH]c1ccc(Cl)cc21 (stereo not given) | -25.3%
O=C(CN1CCCCC1)NNC(=O)c1cccc(Br)c1 | 5.1%
Cc1cc2c3c(c1)C(C)(c1ccccc1)CC(C)(C)N3C(=O)C21C(C#N)=C(N)OC2=C1C(=O)CC(C)(C)C2 (stereo not given) | 77.1% (active)
CCOC(=O)c1[nH]n(-c2ccc(Cl)cc2)c(=O)c1C | -33.9%
COc1nc(NC(C)(C)C)nc(Oc2ccc(=O)n(-c3ccccc3)n2)n1 | -3.3%
CC(OC(=O)c1ccccc1O)C(=O)Nc1ccc(Cl)cn1 (stereo not given) | -43.7%
